# Experimental data published in PubChem BioAssay AID1688 (National Center for Advancing Translational Sciences (NCATS), 2009).
# Hit rate of the full screen: of about 220,000 compounds, about 2,400 (1.1%) were called active. Another 7% or so got no clear call; they are omitted. Calls come from the whole dose curve; as a rule, active = well fitted inhibition curve with a large enough effect; inconclusive = small, poorly fitted or top-dose-only effect, or effect the other way; inactive = no such curve, though single readings can be large or run the other way. For the sample, actives were picked, then their nearest neighbours and some compounds at random.
# Assay: qHTS Multiplex Assay to Identify Dual Action Probes in a Cell Model of Huntington: Aggregate Formation (GFP); note: nearly all actives have a fitted effect of over 60% in size
# Conditions: PC12 HttQ103-GFP aggregates, Acumen cytometry, 40 h; series mostly up to 9.22 µM; activity change, negative = inhibition: at the top concentration
# In short: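 Aggregates are detected as GFP objects 1–25 µm with signal 6 STDEV over background in lysates of induced PC12 cells. These carry Huntingtin exon 1 with 103 glutamines fused to GFP under an ecdysone promoter; compounds titrated.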
# % is set by controls: 0 for no effect and ±100 for the full control effect; potency is the fitted concentration of half-maximal effect.
SMILES,"activity change, negative = inhibition",Potency
Brc1ccc(C2=CC(c3ccco3)n3ncnc3N2)cc1 (stereo not given),-24.3% [at 46.1 µM] (inactive),–
Brc1ccc(-c2nn[nH]n2)cc1,11.1% (inactive),–
COc1ccc2c(c1)OC(O)(C(F)(F)C(F)F)CC2=O (stereo not given),–,20 µM (active)
CC(C)OCCCNc1ncnc2c1[nH]c1ccc(F)cc12,–,2.24 µM (active)
CSc1nc(C)cc(SC(C(C)=O)C(=O)Nc2ccccc2)n1 (stereo not given),-11.8% [at 46.1 µM] (inactive),–
COc1ccc(Cc2cc(-c3ccc(F)cc3)n[nH]c2=O)cc1,-2.71% (inactive),–
O=C1C2C3C=CC(C4CC34)C2C(=O)N1/N=C/c1ccc(-c2ccccc2[N+](=O)[O-])o1 (stereo not given),–,25.1 µM (active)
COc1ccc(NC(=O)C(C)SCc2ccccc2)cc1 (stereo not given),9.72% (inactive),–
Clc1ccc2c(c1)C1=C(C(c3ccncc3)O2)C(c2ccc(Br)cc2)n2ncnc2N1 (stereo not given),–,12.6 µM (active)
COc1ccc(NC(=S)NCCNC(C)=O)cc1,12.1% [at 46.1 µM] (inactive),–
O=C(NCCCN1CCOCC1)c1ccc(N2CCCC2)c([N+](=O)[O-])c1,3.94% (inactive),–
COC(=O)c1ccc(COc2ccc(/C=N/NC(=O)C(=O)Nc3ccc(OC)cc3)cc2OC)o1,8.14% (inactive),–
N#Cc1c(NC(=O)c2ccc(N3CCOCC3)c([N+](=O)[O-])c2)sc2c1CCCC2,–,5.62 µM (active)
COCCn1c(CN(Cc2ccccc2)Cc2ccccc2)nc2c1c(=O)n(C)c(=O)n2C,-8.79% [at 46.1 µM] (inactive),–
CC(=O)NC(=S)Nc1ccc(NC(=O)c2cccnc2)cc1,-4.87% (inactive),–
CCOc1cc(N2CCOCC2)c(OCC)cc1NC(=O)c1cc(C)nc2ccccc12,6.16% (inactive),–
COCCNC(=O)c1ccccc1-c1nc(-c2ccccc2Cl)no1,8.12% [at 46.1 µM] (inactive),–
O=C(CCC(=O)Nc1ccccc1)N/N=C/c1ccccc1F,10.3% [at 46.1 µM] (inactive),–
O=C(O)CCC(=O)Nc1nc2ccc([N+](=O)[O-])cc2s1,-9.22% [at 46.1 µM] (inactive),–
CC1Cc2ccccc2N1S(=O)(=O)c1ccc(Cl)nc1 (stereo not given),5.35% (inactive),–
CCOC(=O)N1CCN(C(=O)c2ccc3c(c2)N(Cc2ccc(C)cc2)CCS3)CC1,–,11.2 µM (active)
O=C(CS(=O)(=O)c1ccc(C(F)(F)F)cn1)NNC(=O)c1ccccc1,-20.9% (inactive),–
COC(=O)c1ccccc1Sc1c(/C=N/OCc2ccc(Cl)cc2)c(C(F)(F)F)nn1C,-26.1% [at 46.1 µM] (inactive),–
O=C(O)c1ccc(NC(=O)C2CCCCC2)cc1,8.31% [at 46.1 µM] (inactive),–
O=C(Nc1ccc(N2CCOCC2)nc1)c1c(F)cccc1F,10.4% (inactive),–

SMILES,"activity change, negative = inhibition",Potency
O=C(NNS(=O)(=O)Cc1ccccc1)c1ccc([N+](=O)[O-])cc1,-27.8% (inactive),–
O=C(CCCO)N/N=C/c1cc(Br)ccc1O,–,7.94 µM (active)
O=S(=O)(Nc1ccccn1)c1ccc(Oc2ccccc2)cc1,-9.45% [at 46.1 µM] (inactive),–
CC(C)CN(CC(C)C)CC(O)CN(c1ccccc1)S(=O)(=O)c1ccccc1[N+](=O)[O-] (stereo not given),-1.18% (inactive),–
CCOC(=O)c1c(NC(=O)NC(C)(C)C)sc2c1CCN(C)C2,24.2% (inactive),–
CCc1c(C)nc2c(-c3ccccc3)c(C)nn2c1Nc1ccc(NC(C)=O)cc1,13.2% (inactive),–
O=[N+]([O-])C(=c1ccc2c(c1)N1C3=C(CCCC3)CC3CCCCC31N=2)[N+](=O)[O-] (stereo not given),-2.2% (inactive),–
CN(Cc1nc(-c2cnccn2)no1)Cc1n[nH]c2c1CCCCC2,3.15% (inactive),–
CCc1cc(CNC(=O)CC2C(=O)NCCN2Cc2ccccc2C(F)(F)F)on1 (stereo not given),-15.2% (inactive),–
O=C(Nc1nnc(COc2ccccc2)s1)Nc1ccccc1F,-6.11% (inactive),–
COc1cccc(NC(=O)c2ccc(S(=O)(=O)N(C)C)cc2)c1,11% [at 46.1 µM] (inactive),–
O=C(CSc1nc2ccccc2c(=O)n1CCCO)N1CCc2ccccc21,4.23% [at 46.1 µM] (inactive),–
O=C(Cc1ccc(-c2ccccc2)cc1)NC(c1ccccc1)c1ccccc1,-10.3% [at 46.1 µM] (inactive),–
COC(=O)/C=C(\Oc1ccccc1)C1(O)CCCCC1,13.9% (inactive),–
CCOc1cc2c(Cl)ncnc2c(OCC)c1OCC,-18.2% (inactive),–
O=[N+]([O-])/C=C1\CCCCCN1,18.3% (inactive),–
O=C(O)Cc1ccc(-c2ccccc2)cc1,4.1% [at 46.1 µM] (inactive),–
COc1ccc(NC(=O)C(Br)C(C)C)cc1 (stereo not given),–,0.891 µM (active)
O=C1CC(Cc2ccc(Cl)cc2)C(=O)N1c1cc(Cl)ccn1 (stereo not given),6.88% (inactive),–
COc1cc2c(cc1OC)CC(=O)N(CCCN(C)C[C@H]1Cc3cc(OC)c(OC)cc31)CC2,17.7% [at 46.1 µM] (inactive),–
COc1ccc(SCCN2CCN(CC(C)C)CCC2=O)cc1,-1.2% (inactive),–
COCCOCCn1cnc2ccccc21,-19.1% [at 46.1 µM] (inactive),–
COc1cc(OC)nc(S(C)(=O)=O)n1,5.84% [at 46.1 µM] (inactive),–
O=C(Nc1cccc(-c2nc3ccccc3[nH]2)c1)c1ccc(C(=O)Nc2cccc(-c3nc4ccccc4[nH]3)c2)cc1,29% (inactive),–
Cn1nccc1CNC(=O)c1ccnn1C,17.5% [at 46.1 µM] (inactive),–
